Results filed as inconclusive are left out. A call without a number means that no potency is given here. Calls of active or inactive are those of the source. Calls come from the whole dose curve; as a rule, active = well fitted cell-killing curve with a large enough effect; inconclusive = small, poorly fitted or top-dose-only effect, or effect the other way; inactive = no such curve, though single readings can be large or run the other way.
Assay: Quantitative High-Throughput drug screen in 47 multiple myeloma cell lines against the NCATS MIPE library collection: OCIMY1_PLB cell viability assay (AID 1918979); note: nearly all actives have a fitted effect of over 35% in size
Conditions: OCI-MY1 myeloma viability, CellTiter-Glo ATP, 48 h; series mostly up to 45.8 µM
Description: PI: Beverly A. Mock Ph.D.
Laboratory of Cancer Biology and Genetics,
Center for Cancer Research, National Cancer Institute,
National Institute of Health, Bethesda, Maryland
Drug resistance and disease progression are common in multiple myeloma (MM) patients, underscoring the need for new therapeutic combinations. […] We hypothesized that effective combinations would reduce MYC expression and enhance p16 activity. […] These preclinical data identify potentially useful drug combinations for evaluation in drug-resistant MM and reveal potential mechanisms of combined drug sensitivity.
Described herein is the primary MIPE qHTS used to cherrypick compounds. Validated compounds were then further tested for potential synergistic activiy.
[1] Peat TJ, Gaikwad SM, Dubois W, Gyabaah-Kessie N, Zhang S, Gorjifard S, Phyo Z, Andres M, Hughitt VK, Simpson RM, Miller MA, Girvin AT, Taylor A, Williams D, D'Antonio N, Zhang Y, Rajagopalan A, Flietner E, Wilson K, Zhang X, Shinn P, Klumpp-Thomas C, McKnight C, Itkin Z, Chen L, Kazandijian D, Zhang J, Michalowski AM, Simmons JK, Keats J, Thomas CJ, Mock BA. Drug combinations identified by high-throughput screening promote cell cycle transition and upregulate Smad pathways in myeloma. Cancer Lett. 2023 Aug 1;568:216284. doi: 10.1016/j.canlet.2023.216284. Epub 2023 Jun 24. PMID: 37356470; PMCID: PMC10408729.
SEQUENCE No. (e.g., 1, 2, 3, etc.); […] (e.g., Cells, Incubation, Reagent, etc.); VALUE and DESCRIPTION.
1; Cells; 5 uL; white, solid bottom 1536-well Greiner assay plate.
2; Compounds; 23 nL; Kalypsis pin tool (Wako USA) equipped with a 1536-well pin head to transfer to the assay plates.
3; Incubation; 48 hours; 37C incubation.
4; Reagent;5uL; CellTiter Glo (Promega).
5; Detector; 425V; Luminescence; Viewlux PerkinElmer.
NOTES (numbers refer to Sequence numbers above)
1. The cell-based screening methods employed in this study were like those previously published. Briefly, the corresponding myeloma cell lines were screened in 1,536-well plates with 500 cells, 5-uL per well for inhibition of cell viability (assessed by measuring ATP levels with CellTiterGlo).
2. NCATS MIPE 4.0 library of approved and investigational drugs were added using the Kalypsis pin tool. Wells treated with DMSO only for 100% viability and media only for 0% viability were used as controls.
3. The assay plates were covered and incubated for 48 hours in a 37C, 5% CO2 incubator with controlled humidity.
4. After 48 hours, CellTilter-GloTM luminescent substrate mix (Promega) reagent was added to the assay plate and plates we incubated for 5 min at room temperature.
5. Signal was measured as median relative luminescence units on a ViewLux (PerkinElmer) multiplate reader.
[1] Heske CM, Davis MI, Baumgart JT, Wilson K, Gormally MV, Chen L, Zhang X, Ceribelli M, Duveau DY, Guha R, Ferrer M, Arnaldez FI, Ji J, Tran HL, Zhang Y, Mendoza A, Helman LJ, Thomas CJ. Matrix Screen Identifies Synergistic Combination of PARP Inhibitors and Nicotinamide Phosphoribosyltransferase (NAMPT) Inhibitors in Ewing Sarcoma. Clin Cancer Res. 2017 Dec 1;23(23):7301-7311. doi: 10.1158/1078-0432.CCR-17-1121. Epub 2017 Sep 12. PMID: 28899971; PMCID: PMC6636827.
Potency is the fitted concentration of half-maximal effect.

| Structure (SMILES) | Potency |
| --- | --- |
| CCc1cncnc1N1CCN(Cc2nc3ccc(C(F)(F)F)cc3[nH]2)CC1 | inactive |
| CC[C@@H](C)[C@H](NC(=O)[C@H](CC1CCCCC1)NC(=O)c1ccno1)C(=O)N1CCC2(CCc3ccccc32)CC1 | 16.6 µM (active) |
| CN(C)C(=O)c1ccc(S(=O)(=O)c2ccc(NC(=O)[C@@](C)(O)C(F)(F)F)c(Cl)c2)cc1 | inactive |
| CC[C@H](Nc1ncnc2nc[nH]c12)c1nc2cccc(F)c2c(=O)n1-c1ccccc1 | 16.6 µM (active) |
| CN1CCN(CCCN2c3ccccc3Sc3ccc(C(F)(F)F)cc32)CC1 | inactive |
| COc1ccccc1-c1cccc(-c2c(O)c3cc(C#N)c(Cl)cc3[nH]c2=O)c1 | inactive |
| CC1(C)CNc2cc(NC(=O)c3cccnc3NCc3ccncc3)ccc21 | inactive |
| Cc1cc2c(F)c(Oc3ncnn4cc(OC[C@@H](C)O)c(C)c34)ccc2[nH]1 | inactive |
| Cc1cc(C=c2sc3nc4ccccc4n3c2=O)c(C)n1-c1ccccc1 | inactive |
| CC(C[N+](C)(C)C)OC(N)=O (stereo not given) | inactive |
| Cc1cnc(Nc2ccc(OCCN3CCCC3)cc2)nc1Nc1cccc(S(=O)(=O)NC(C)(C)C)c1 | inactive |
| Cc1cc(Nc2nc(N[C@@H](C)c3ncc(F)cn3)ncc2Cl)n[nH]1 | inactive |
| CCC(C)n1ncn(-c2ccc(N3CCN(c4ccc(OC[C@H]5CO[C@](Cn6cncn6)(c6ccc(Cl)cc6Cl)O5)cc4)CC3)cc2)c1=O (stereo not given in full) | 4.18 µM (active) |
| Cc1ccccc1C(OCCN(C)C)c1ccccc1 (stereo not given) | inactive |
| Cn1cnc2c(F)c(Nc3ccc(Br)cc3Cl)c(C(=O)NOCCO)cc21 | inactive |
| CNC[C@H](O)c1cccc(O)c1 | inactive |
| Cc1cnc(NC(=O)C2=C(O)c3ccccc3S(=O)(=O)N2C)s1 | inactive |
| O=C1CCc2cc(OCCCCc3nnnn3C3CCCCC3)ccc2N1 | inactive |
| COc1cccc2cc(-c3nc(C4CCC(C(=O)O)CC4)n4ncnc(N)c34)[nH]c12 (stereo not given) | 1.05 µM (active) |
| Cc1oncc1C(=O)Nc1ccc(C(F)(F)F)cc1 | inactive |

| Structure (SMILES) | Potency |
| --- | --- |
| Cn1cc(-c2ccc3nnc(C(F)(F)c4ccc5ncccc5c4)n3n2)cn1 | inactive |
| CN(C)c1ccc(C2Nc3ccc4ccccc4c3C3=C2C(=O)CC(C)(C)C3)cc1Br (stereo not given) | inactive |
| S=C(NCc1ccc2c(c1)OCO2)N1CCN(c2ncnc3c2oc2ccccc23)CC1 | 42.9 µM (active) |
| Nc1ccc(S(=O)(=O)Nc2ccnn2-c2ccccc2)cc1 | inactive |
| CCCC(CCC)C(=O)O | inactive |
| CCCCCCCc1ccc(CCc2cccc(O)c2C(=O)O)cc1 | inactive |
| O=C(C=Cc1ccc(/C=C/C(=O)Nc2ccc(C3=NCCN3)cc2)cc1)Nc1ccc(C2=NCCN2)cc1 | inactive |
| Cc1cccc(-c2nn(C(=S)Nc3ccccc3)cc2-c2ccnc3ccccc23)n1 | inactive |
| N=c1nc(N2CCCCC2)cc(N)n1O | inactive |
| CN[C@@H](C)C(=O)N[C@H]1CCCC[C@H]2CC[C@@H](C(=O)N[C@@H](c3ccccc3)c3cn(CCCCc4ccc(CCCCn5cc([C@@H](NC(=O)[C@@H]6CC[C@@H]7CCCC[C@H](NC(=O)[C@H](C)NC)C(=O)N76)c6ccccc6)nn5)cc4)nn3)N2C1=O | inactive |
| COc1ccc(-c2oc3cc(OC)ccc3c2C(=O)c2ccc(C#N)cc2)cc1 | inactive |
| CCn1cc(C(=O)O)c(=O)c2cc(F)c(N3CCNC(C)C3)c(F)c21 (stereo not given) | inactive |
| CS(=O)(=O)c1cccc(CNc2nc(Nc3ccc4c(c3)CCC(=O)N4)ncc2C(F)(F)F)c1 | 16.6 µM (active) |
| CNCc1ccc(-c2[nH]c3cc(F)cc4c3c2CCNC4=O)cc1 | inactive |
| Nc1ncnc2nc(-c3ccc(N4CCOCC4)nc3)cc(-c3cccc(Br)c3)c12 | inactive |
| COc1ccc([C@@H]2CC(=O)c3c(O)cc(O[C@@H]4O[C@H](CO[C@@H]5O[C@@H](C)[C@H](O)[C@@H](O)[C@@H]5O)[C@@H](O)[C@H](O)[C@@H]4O)cc3O2)cc1O | inactive |
| CC(C)(C)OC(=O)CN(Cc1ccc(Cl)cc1)Cc1ccc([N+](=O)[O-])s1 | inactive |
| CNC(=O)c1ccc(N2C(=S)N(c3ccc(C#N)c(C(F)(F)F)c3)C(=O)C2(C)C)cc1F | inactive |
| COc1ccc(-c2ccc3c(N4CCOCC4)nc(N4C[C@@H](C)O[C@@H](C)C4)nc3n2)cc1CO | 4.69 µM (active) |
| CS(=O)(=O)Oc1ccc2c(NC(N)=O)c(C(=O)c3ccc(Cl)cc3Cl)oc2c1 | inactive |

Reference: PubChem BioAssay (NCATS)
